# Sampled rows, rich in hits. Any-hit rate of the full collection: about 12%.
# G9a block: qHTS Assay for Inhibitors of Histone Lysine Methyltransferase G9a | Potency, µM (titrated, usually from 102 µM), for the others: at the top dose activity, negative = inhibition, actives largely listed as inhibitors | Histone-lysine N-methyltransferase EHMT2 (Homo sapiens), Q96KQ7 | G9a H3K9 monomethylation, AlphaScreen, 2 h | AID 504332, 2011 | 350,000 compounds, 8.8% hits; note: % is set by controls: 0 for no effect and ±100 for the full control effect; nearly all actives have a fitted effect of over 75% in size
#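 Chemiluminescent proximity detection of H3K9 monomethylation, read after 10 min bead incubation in the dark. Reaction: 20 nM G9a, 500 nM biotin-H3K9 peptide, 20 uM SAM cofactor, 2 h, room temperature, following 15 min enzyme-compound preincubation.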
# HP1b binding inh: HTS for Inhibitors of HP1-beta Chromodomain Interactions with Methylated Histone Tails. Chromobox protein homolog 1 (Homo sapiens), P83916. AlphaScreen HP1-beta / biotin-H3K9me3 peptide binding. Potency, µM (doses to about 114 µM), inactives show top-dose activity change, negative = inhibition, usual class: inhibitors. 390,000 compounds, 0.56% hits. AID 540317, 2011; note: nearly all actives have a fitted effect of over 70% in size
#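 AlphaScreen: HP1-beta (50 nM) preformed 30 min with biotin-H3(1-18)K9me3 peptide (50 nM) in PBS pH 7.4, 0.01% Tween-20. Compound added for 30 min at RT, then streptavidin donor/nickel chelate acceptor beads (10 ug/mL) for 30 min.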
# TDP1 block: qHTS Assay for Inhibitors of Tyrosyl-DNA Phosphodiesterase (TDP1); Potency, µM (highest dose often 130 µM), for the others: top-dose activity change, negative = inhibition, usual class: inhibitors; recombinant TDP1, AlphaScreen DNA substrate cleavage; AID 485290, 2010; Tyrosyl-DNA phosphodiesterase 1 (Homo sapiens), Q9NUW8; 350,000 compounds, 0.28% hits; note: % is set by controls: 0 for no effect and ±100 for the full control effect; nearly all actives have a fitted effect of over 40% in size
# Target sequence (Q9NUW8 whole entry, looked up): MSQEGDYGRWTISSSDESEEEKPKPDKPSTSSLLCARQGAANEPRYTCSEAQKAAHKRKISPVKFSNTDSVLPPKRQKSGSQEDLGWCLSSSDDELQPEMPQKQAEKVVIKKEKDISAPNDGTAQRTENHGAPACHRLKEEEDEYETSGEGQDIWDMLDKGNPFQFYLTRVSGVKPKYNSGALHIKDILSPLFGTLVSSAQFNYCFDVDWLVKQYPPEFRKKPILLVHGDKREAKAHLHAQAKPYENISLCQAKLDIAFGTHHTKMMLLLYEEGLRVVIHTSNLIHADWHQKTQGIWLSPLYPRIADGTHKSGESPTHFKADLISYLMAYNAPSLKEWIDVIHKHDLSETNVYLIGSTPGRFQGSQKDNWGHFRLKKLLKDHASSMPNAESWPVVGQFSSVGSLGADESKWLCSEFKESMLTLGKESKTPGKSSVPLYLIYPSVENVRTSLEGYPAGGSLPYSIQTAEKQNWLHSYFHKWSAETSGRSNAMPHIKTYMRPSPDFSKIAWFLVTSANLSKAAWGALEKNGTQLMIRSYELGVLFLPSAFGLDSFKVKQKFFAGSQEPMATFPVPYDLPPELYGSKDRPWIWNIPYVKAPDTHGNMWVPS
#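 AlphaScreen read-out: signal falls as enzyme removes the 3' tyrosine-FITC from a 5'-biotinylated DNA oligo (15 nM, 5 min, RT). Enzyme was E. coli-made recombinant Tdp1 at 1 nM, exposed to compound for 15 min beforehand; beads 10 ug/ml, 10 min.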
# Sfp inh: qHTS Assay for Inhibitors of Bacillus subtilis Sfp phosphopantetheinyl transferase (PPTase); 4'-phosphopantetheinyl transferase ffp (Bacillus subtilis), Q9F4F7; Potency, µM, for inactives: largest response in the series, negative = inhibition, most hits filed as inhibitors; AID 1490, 2009; 310,000 compounds, 3.5% hits; Biochemical Sfp PPTase activity, qHTS;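 note: the enzyme is Sfp with the accession as filed and its product quenches rhodamine fluorescence; 0% = enzyme reaction without inhibitor and -100% = no enzyme wells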
#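 With Hepes-Na pH 7.6 buffer containing 10 mM MgCl2, Sfp (15 nM) modified BHQ-2-YbbR (12.5 uM) using rhodamine-CoA (5 uM). Two reads 30 minutes apart at 525/598 nm yielded each well's rate.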
# JMJD2A Tudor inh: qHTS Assay for Inhibitors of JMJD2A-Tudor Domain | Lysine-specific demethylase 4A (Homo sapiens), O75164 | AlphaScreen JMJD2A-Tudor / H3K4me3 peptide binding | Potency, µM (doses to about 114 µM), without a hit: at the highest dose activity change, negative = inhibition, usual class: inhibitors | 390,000 compounds, 4.4% hits | AID 504339, 2011; note: % is set by controls: 0 for no effect and ±100 for the full control effect; nearly all actives have a fitted effect of over 50% in size
# BAZ2B inh: qHTS Assay for Inhibitors of BAZ2B | Bromodomain adjacent to zinc finger domain protein 2B (Homo sapiens), Q9UIF8 | AlphaScreen BAZ2B-H3K14Ac peptide displacement | Potency, µM (highest dose often 114 µM), for inactives: at the top dose activity change, negative = inhibition, actives largely listed as inhibitors | 360,000 compounds, 4.4% hits; note: % is set by controls: 0 for no effect and ±100 for the full control effect; nearly all actives have a fitted effect of over 60% in size
#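 Multi-concentration screen (max 110 uM) measuring displacement of acetylated histone H3 peptide from BAZ2B by AlphaScreen, using 50 nM protein, 50 nM peptide and 10 ug/mL streptavidin donor plus Ni-chelate acceptor beads.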
# * marks the source's active call; other numbers are inactive results; u = inconclusive; x = not tested or not shown; ! = not confirmed by another sample; [ ] = remark or other dose. Calls come from the whole dose curve; as a rule, active = well fitted curve in the direction sought with a large enough effect; inconclusive = small, poorly fitted or top-dose-only effect, or another doubt; inactive = no such curve, though single readings can be large; an effect the other way counts as inactive or inconclusive. Potency is the fitted concentration of half-maximal effect.
SMILES,G9a block,HP1b binding inh,TDP1 block,Sfp inh,JMJD2A Tudor inh,BAZ2B inh
COc1ccc(-c2nn(-c3ccccc3)cc2C(=O)Nc2nccs2)cc1,-32%,18%,12%,22%,-23%,-11%
C=C1c2ccccc2NC(=O)N1c1ccc(OC)cc1,20µM*,17%,-5%,-3%,-21%,0%
CC1Sc2ccc(S(=O)(=O)CCC(=O)Nc3cc(F)ccc3F)cc2NC1=O (stereo not given),-13%,12%,1%,14%,u,-8%[57.1 µM]
Cc1ccccc1C(=O)NCc1ccc2c(c1)CCN2C(=O)c1ccccc1,21%[59 µM],9%,1%,x,-17%,-3%
CC(C)(C)C1CCc2c(sc(NC(=O)CCC(=O)O)c2C(=O)Nc2ccccc2C(F)(F)F)C1 (stereo not given),u,-17%,x,x,56µM*,50µM*
O=C(O)COc1ccccc1-c1nc(-c2ccccc2)c(-c2ccccc2)[nH]1,79µM*,-5%,8%,-29%,-33%,u
Cc1ccc(CNC(=O)c2sc3nc4n(c(=O)c3c2C)CCCC4)cc1,u,21%,6%,x,u,50µM*
CCCc1cc(=O)oc2cc(OCC(=O)Nc3ccccn3)ccc12,x,29%,-2%,-9%,-16%,-8%
CCN(CC)CCCN=C1N[C@@H](c2ccccc2)C(C(=O)OC)=C(C)N1CC,40µM*!,16%,x,-5%,32µM*,79µM*
CCn1cc(C(=O)NCCc2ccc(Cl)cc2)c(=O)c2cc(S(=O)(=O)N3CCC(C)CC3)ccc21,-23%[59 µM],24%,2%,x,-15%,x
COc1ccc(C(=O)/C=C/c2ccc(OC)cc2OC)c(O)c1,u,-19%,6%,u,18µM*,u
Cc1cnc(NC(=O)c2ccncc2)s1,50µM*,11%,8%,9%,5%,-29%
COc1cc(/C=N/c2oc(C)c(C)c2C#N)cc(Br)c1O,10µM*,-18%,x,-2%,u,u
Cn1nc(C(=O)N2CCN(c3ccc(F)cc3)CC2)c2c1-c1ccccc1S(=O)(=O)C2,11%,13%,3%,11%,-8%,-25%
COc1ccc(-c2nc3cnc(N4CCOCC4)nc3n(Cc3cccs3)c2=O)cc1,2%[0.501 µM],x,x,9%,x,x
Cc1cccc(C)c1NC(=O)C(NS(=O)(=O)c1ccc2c(c1)CCC(=O)N2)c1ccccc1 (stereo not given),-6%[59 µM],48%,x,x,-6%,-8%
COc1ccc(CC(=O)Oc2ccc(C)cc2C)cc1,126%[59 µM],189%,x,6%,194%,130%
O=C(Nc1nc(-c2ccccn2)cs1)c1ccc(Br)s1,50µM*,23%,12%,12%,u,35µM*
CCOC(=O)c1cc(C(=O)c2ccccc2O)cn2c(=O)c3c(C)c(C)sc3nc12,-129%[59 µM],x,-5%,45µM*,x,u
CCN(CC)CCNC(=O)C(=O)Nc1cc2c3c(c1)CCN3C(=O)CC2,x,24%,-3%,8%,-8%,-5%
O=S(=O)(Nc1ncccn1)c1ccc(NC(=S)Nc2cccc(Cl)c2)cc1,-30%,x,3%,56µM*,x,-13%
COCC(C)n1c(C)cc(C(=O)COC(=O)c2c(C)nn(-c3ccccc3)c2C)c1C (stereo not given),50µM*,u,6%,-4%,u,u
CC(=O)OCCc1c(C)nc2nc[nH]n2c1=O,50µM*,10%,2%,18%,-29%,-9%
COCC(C)n1c(C)cc(C(=O)COC(=O)c2nn(C)c(=O)c3ccccc23)c1C (stereo not given),x,-10%,6%,x,-32%,x
O=C(O)C1Sc2[nH]c(=O)sc2C2c3cc(Br)ccc3OC(=O)C12 (stereo not given),x,u,3%,u,-28%,u
SMILES,G9a block,HP1b binding inh,TDP1 block,Sfp inh,JMJD2A Tudor inh,BAZ2B inh
COc1ccc(CN(C)CC(=O)Nc2ccccc2C(F)(F)F)cc1,60%,106%,-2%,6%,30%,8%
CCO[C@H](c1cc(OC)cc([N+](=O)[O-])c1OC)[C@H](C)/C=C\CC(=O)OC,x,x,8%[21 µM],6%,x,x
C/C(=N/NC(=O)c1cnccn1)c1cccs1,-10%[59 µM],29%,3%,-7%,25µM*,u
CC(=O)c1ccc(-n2c(-c3cc(-c4ccco4)[nH]n3)n[nH]c2=S)cc1,u,-11%,-6%,50µM*,u,u
CCOC(=O)C1CCCN(Cc2cc(OC)c(O)c(OC)c2)C1 (stereo not given),u,-54%,-6%,-4%,2.2µM*,u
COc1ccc(C2=CC(c3ccco3)n3ncnc3N2)cc1 (stereo not given),11µM*,30%,5%,-45%,-21%,u
Cc1ccccc1NC(=O)CN1C(=O)c2ccccc2C1=O,x,22%,x,-4%,0%,3%
Clc1ccc(CSc2ncnc3nc[nH]c23)cc1,u,44%,4%,3%,-12%,-11%
CC(C)CC(=O)Nc1c(C(=O)N2CCN(c3ccccc3)CC2)oc2ccccc12,14µM*,25%,11%,x,-32%,-34%
C=C(C)C(=O)/C=C/CCC/C=C/C(=O)OCC,x,x,7%,-4%,x,x
CCN1CCN(C(=S)Nc2ccc3nc(N4CCN(C)CC4)cc(C)c3c2)CC1,u,9%,3%,-3%,-20%,-9%
N#Cc1c(C#N)c(SSc2c(C#N)c(C#N)c(N)n2-c2ccccc2)n(-c2ccccc2)c1N,x,u,x,x,0.79µM*,x
COc1ccc(N2CCN(C(=O)CCNS(=O)(=O)c3ccc4c(c3)CCN4C(=O)C3CC3)CC2)cc1,u,5%[57 µM],10%,x,-31%,-34%
CCN(CC)CC(O)CN1c2ccccc2Sc2ccccc21 (stereo not given),1%,5%,x,0%,u,u
CSCCC(NC(=O)c1ccco1)C(=O)NC1CCC(C)CC1 (stereo not given),x,30%,0%,x,-8%,x
C=Cc1ccc(Cn2c(C(=O)O)c(CNCCc3ccco3)c3ccc(C)cc32)cc1,u,-13%,6%,x,u,45µM*

# Source: PubChem BioAssay
